Reference: PubChem BioAssay (NCATS)
Inconclusive results are not listed. The source made the active and inactive calls. Calls come from the whole dose curve; as a rule, active = well fitted curve in the direction sought with a large enough effect; inconclusive = small, poorly fitted or top-dose-only effect, or another doubt; inactive = no such curve, though single readings can be large; an effect the other way counts as inactive or inconclusive.

Legend:
[1] = qHTS of pediatric cancer cell lines to identify multiple opportunities for drug repurposing: Primary screen for TC32 cells (AID 1347089); note: nearly all actives have a fitted effect of over 60% in size
Method in brief: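 TC32 cells, 500-1,000/well in growth medium, compound-treated 48 h at 37 °C; viability from CellTiter-Glo luminescence. Primary screen: MIPE 11-point (0.78 nM–46 µM final), NPC 8-point (0.59 nM–46 µM final); confirmatory at 11-point dilutions.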

[2] = qHTS of pediatric cancer cell lines to identify multiple opportunities for drug repurposing: Primary screen for DAOY cells (AID 1347090); note: nearly all actives have a fitted effect of over 55% in size
Method in brief: (§1)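 Eight- or eleven-point concentration series, 48 h treatment at 37 degrees C in growth media; readout CellTiter-Glo luminescence. Potency and efficacy were taken from the concentration-response curves.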

[3] = qHTS of pediatric cancer cell lines to identify multiple opportunities for drug repurposing: Primary screen for SJ-GBM2 cells (AID 1347091)
Method in brief: as §1

[4] = qHTS of pediatric cancer cell lines to identify multiple opportunities for drug repurposing: Primary screen for A673 cells (AID 1347092); note: nearly all actives have a fitted effect of over 45% in size
Method in brief: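 A673 cells (500-1,000 cells/well) were treated 48 hours at 37 degrees C with compounds at 11-point (0.78 nM to 46 µM) or 8-point (0.59 nM to 46 µM) dilutions. Viability read by CellTiter-Glo luminescence; concentration-response curves fitted.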

[5] = qHTS of pediatric cancer cell lines to identify multiple opportunities for drug repurposing: Primary screen for SK-N-MC cells (AID 1347093)
Method in brief: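 Metabolically active cells were quantified by ATP-dependent luminescence (CellTiter-Glo, 15 min at room temperature) following 48 h treatment. Cells had been plated at 500-1,000 per well and settled for 5 h beforehand.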

[6] = qHTS of pediatric cancer cell lines to identify multiple opportunities for drug repurposing: Primary screen for BT-37 cells (AID 1347094)
Method in brief: (§2)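 Luminescence from CellTiter-Glo served as readout of metabolically active cells after 48 h compound exposure. Titrations: MIPE 11-point, from 0.78 nM; NPC 8-point, from 0.59 nM (final). Concentration-response curves came straight from the primary screen.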

[7] = qHTS of pediatric cancer cell lines to identify multiple opportunities for drug repurposing: Primary screen for NB-EBc1 cells (AID 1347095)
Method in brief: as §2

[8] = qHTS of pediatric cancer cell lines to identify multiple opportunities for drug repurposing: Primary screen for U-2 OS cells (AID 1347096); note: nearly all actives have a fitted effect of over 50% in size
Method in brief: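 Cells (500-1,000/well) in growth media were settled 5 h at 37 degrees C, then given compounds for 48 h. Viability was read as CellTiter-Glo luminescence. Primary runs used MIPE at 11 points (0.78 nM-46 µM) and NPC at 8 points (0.59 nM-46 µM); follow-ups used 11 points.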

[9] = qHTS of pediatric cancer cell lines to identify multiple opportunities for drug repurposing: Primary screen for Saos-2 cells (AID 1347097); note: nearly all actives have a fitted effect of over 40% in size
Method in brief: as §2

[10] = qHTS of pediatric cancer cell lines to identify multiple opportunities for drug repurposing: Primary screen for SK-N-SH cells (AID 1347098); note: nearly all actives have a fitted effect of over 65% in size
Method in brief: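 Cells (500-1,000/well) rested 5 h, then received compounds for 48 h; metabolically active cells were measured by CellTiter-Glo luminescence. Final concentrations spanned up to 46 µM (MIPE, 11-point) or 0.59 nM-46 µM (NPC, 8-point) in primary screens, 11-point in follow-ups.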

Measured: Potency
Potency is the fitted concentration of half-maximal effect.

CC(C)=CCCC(C)=CCCC(C)=CCCC(C)=CCCC(C)=CCCC(C)=CCCC(C)=CCCC(C)=CCCC(C)=CCO
inactive: all assays above

COc1cccc(OC)c1-c1cc(C(=O)NC2(C(=O)O)C3CC4CC(C3)CC2C4)nn1-c1ccnc2cc(Cl)ccc12 (stereo not given)
active: [3] 26.4 µM | [5] 18.7 µM
not listed: [7] | [10]
inactive: all other assays above

Cc1cnc(-c2cc(N3CCN(C(=O)CCS(C)(=O)=O)CC3)ncc2Cl)c(C)c1
active: [4] 4.69 µM | [5] 16.6 µM
not listed: [6] | [10]
inactive: all other assays above

CC[C@]1(O)C[C@H]2CN(CCC3=c4ccccc4=N[C]3[C@@](C(=O)OC)(c3cc4c(cc3OC)N(C)[C@H]3[C@@](O)(C(N)=O)[C@H](O)[C@]5(CC)C=CCN6CC[C@]43[C@@H]65)C2)C1
active: [1] 58.7 nM | [2] 0.469 µM | [3] 0.001 µM | [4] 0.0148 µM | [5] 0.0235 µM | [6] 0.122 µM | [7] 0.0296 µM | [9] 0.148 µM

CC(C)C[C@@H](N)[C@H](O)C(=O)N[C@H](C(=O)N[C@H](C(=O)N[C@@H](CC(=O)O)C(=O)O)C(C)C)C(C)C
active: [10] 24.1 µM
not listed: [5]
inactive: all other assays above

CCN(CCO)CCCOc1ccc2c(Nc3cc(CC(=O)Nc4cccc(F)c4)[nH]n3)ncnc2c1
active: [1] 330 nM | [3] 0.166 µM | [5] 0.209 µM
inactive: [2] | [8] | [9]

N#CC(c1ccc(Cl)cc1)c1c(Cl)cc(-n2ncc(=O)[nH]c2=O)cc1Cl (stereo not given)
inactive: [1]
active: [2] 9.35 µM | [3] 23.5 µM | [5] 9.35 µM | [7] 8.33 µM | [9] 9.35 µM

NC(=O)c1ncn([C@@H]2O[C@H](CO)[C@@H](O)[C@@H]2O)n1
not listed: [4] | [5] | [7]
inactive: all other assays above

CCN1CCN(c2ccc(Nc3cc(N(C)C(=O)Nc4c(Cl)c(OC)cc(OC)c4Cl)ncn3)cc2)CC1
active: [3] 18.7 µM | [7] 20.9 µM
inactive: [1] | [2] | [6] | [8] | [10]

CC(C)(C)c1nc(-c2cccc(NS(=O)(=O)c3c(F)cccc3F)c2F)c(-c2ccnc(N)n2)s1
active: [2] 18.7 µM | [5] 0.59 µM
not listed: [4] | [8]
inactive: all other assays above

CCCCn1c(=O)n(Cc2ccccc2F)c(=O)c2[nH]c(Cc3ccc(NC(C)=O)cc3)nc21
active: [2] 23.5 µM | [5] 10.5 µM | [10] 27.1 µM
not listed: [4]
inactive: all other assays above

Cc1cc2nc3c(=O)[nH]c(=O)nc-3n(CC(O)C(O)C(O)CO)c2cc1C (stereo not given)
active: [5] 29.6 µM
not listed: [4] | [10]
inactive: all other assays above

Cc1ccc2c(c1)c1c(n2CCc2ccc(C)nc2)CCN(C)C1
not listed: [5] | [10]
inactive: all other assays above

CC(C)c1c(C(=O)Nc2ccccc2)c(-c2ccccc2)c(-c2ccc(F)cc2)n1CC[C@H](O)C[C@@H](O)CC(=O)O
inactive: [1]
active: [2] 11.8 µM | [3] 16.6 µM | [4] 18.7 µM | [5] 23.5 µM | [8] 18.7 µM | [9] 6.62 µM

Cc1ccc(S(=O)(=O)OCC(=O)Nc2ccc(C(=O)O)c(O)c2)cc1
active: [5] 9.35 µM
not listed: [4] | [7] | [10]
inactive: all other assays above

COc1ccnc(CS(=O)c2nc3ccc(OC(F)F)cc3[nH]2)c1OC (stereo not given)
not listed: [5]
inactive: all other assays above

COc1cc(Nc2nc3ccccc3nc2NS(=O)(=O)c2ccc(NC(=O)c3ccc(C)c(OC)c3)cc2)cc(OC)c1
inactive: [1]
active: [2] 23.5 µM | [3] 23.5 µM | [4] 23.5 µM | [5] 26.4 µM | [7] 26.4 µM | [10] 24.1 µM

COc1cc(N2CCN(C)CC2)ccc1Nc1nc(N)c(C(=O)c2c(Cl)cccc2Cl)s1
active: [5] 16.6 µM
inactive: [1] | [2] | [3] | [8] | [9]

O[C@@H](COc1cccc2ncccc12)CN1CCN(C2c3ccccc3[C@@H]3[C@H](c4ccccc42)C3(F)F)CC1 (stereo not given in full)
active: [2] 11.8 µM | [3] 3.35 µM | [4] 14.8 µM | [5] 9.35 µM | [7] 4.73 µM | [10] 15.2 µM
inactive: [1]

CN(C)CCCNC(=O)c1ccc(-c2cc(O)c3ncccc3c2)cc1
inactive: [1] | [2] | [3] | [5] | [8]
active: [4] 23.5 µM

CCNC(=O)Nc1ccc(Oc2ncnc(N)c2C=NOC)cc1Cl
active: [3] 5.26 µM | [5] 4.69 µM
inactive: [1] | [2] | [6] | [8] | [10]

CO[C@H]1O[C@@H]2O[C@@]3(C)CC[C@@H]4[C@@H](C)CC[C@@H]([C@H]1C)[C@@]24OO3
active: [5] 5.26 µM
not listed: [6] | [7] | [9]
inactive: all other assays above

CNC(=O)c1cc(COc2nnc(Nc3ccc(Cl)cc3)c3ccoc23)ccn1
active: [2] 23.5 µM | [3] 20.9 µM | [5] 23.5 µM | [7] 23.5 µM | [9] 18.7 µM
inactive: [1] | [10]

CCOC(=O)N1c2ccc(C(F)(F)F)cc2[C@@H](N(Cc2cc(C(F)(F)F)cc(C(F)(F)F)c2)C(=O)OC)C[C@H]1CC
inactive: [1] | [2] | [3] | [4] | [7] | [8]

CC(=O)N1CCN(c2ccc(OCc3nn(C)c(C)c3-c3cccc4c(CCCOc5cc(C)c(Cl)c(C)c5)c(C(=O)O)n(Cc5cccnc5)c34)cc2)CC1
inactive: [1] | [8]
active: [2] 18.7 µM | [3] 23.5 µM | [5] 4.18 µM | [6] 24.3 µM | [7] 14.8 µM | [9] 18.7 µM

CCOC(=O)[C@@H](N)CCC(=O)N[C@@H](CSCc1ccccc1)C(=O)N[C@@H](C(=O)OCC)c1ccccc1
not listed: [4] | [5]
inactive: all other assays above

CN1C(=O)C[C@H](C(=O)N[C@@H](Cc2cnc[nH]2)C(=O)N2CCC[C@@H]2C(N)=O)NC1=O
active: [6] 24.3 µM
not listed: [4] | [5] | [7]
inactive: all other assays above

CCC(=O)NCC[C@@H]1CCc2ccc3c(c21)CCO3
not listed: [4] | [9]
inactive: all other assays above

O=c1cc(-c2ccc(O)c(O)c2)oc2cc(O)cc(O)c12
not listed: [4] | [5] | [10]
inactive: all other assays above

Cc1ccc(NC(=O)Nc2cc(C(F)(F)F)ccc2F)cc1Nc1ccc2c(c1)NC(=O)C2=Cc1ccc[nH]1
active: [2] 14.8 µM | [3] 10.5 µM | [4] 7.43 µM | [6] 24.3 µM | [7] 11.8 µM | [8] 23.5 µM | [9] 20.9 µM | [10] 30.4 µM
inactive: [1]

Cn1cc(-c2ccc3nnc(Sc4ccc5ncccc5c4)n3n2)cn1
inactive: [1] | [6] | [7] | [8] | [10]
active: [2] 11.8 µM | [3] 0.0118 µM

CCNC(=O)c1noc(-c2cc(C(C)C)c(O)cc2O)c1-c1ccc(CN2CCOCC2)cc1
active: [1] 165 nM | [2] 0.235 µM | [3] 0.332 µM | [5] 0.0526 µM | [6] 0.137 µM | [7] 0.296 µM | [10] 0.152 µM

CC1C(=O)OC2C(O)C34C5CC(C(C)(C)C)C36C(OC(=O)C6O)OC4(C(=O)O5)C12O (stereo not given)
inactive: [1] | [2] | [3] | [8] | [9]
active: [5] 29.6 µM | [7] 14.8 µM

O=C(c1ccc(C=Cc2n[nH]c3ccccc23)cc1)N1CCNCC1
inactive: [2] | [6] | [8]
active: [1] 4660 nM | [3] 4.18 µM | [5] 1.18 µM | [7] 3.72 µM

Cc1ccc(C(=O)N(CCCN)[C@@H](c2nc3cc(Cl)ccc3c(=O)n2Cc2ccccc2)C(C)C)cc1
active: [1] 16.5 nM | [2] 0.0015 µM | [3] 0.001 µM | [4] 0.001 µM | [5] 0.0017 µM | [7] 0.001 µM | [9] 0.001 µM
inactive: [8] | [10]

Cc1cn([C@@H]2C[C@@H](O)[C@H](CO)O2)c(=O)[nH]c1=O
not listed: [4] | [5]
inactive: all other assays above

CC(C)(F)C[C@H](N[C@@H](c1ccc(-c2ccc(S(C)(=O)=O)cc2)cc1)C(F)(F)F)C(=O)NC1(C#N)CC1
active: [3] 14.8 µM
not listed: [4] | [6] | [7]
inactive: all other assays above

CC(=O)O[C@]1(C(C)=O)CC[C@H]2[C@@H]3C=C(Cl)C4=CC(=O)[C@@H]5C[C@H]5[C@]4(C)[C@@H]3CC[C@@]21C
active: [2] 18.7 µM | [3] 9.35 µM | [5] 7.43 µM | [10] 12.1 µM
inactive: [1] | [8]

CN[C@@H](C)[C@H]1[C@H](O)C[C@@]2(C)[C@@H]3CC[C@H]4C(C)(C)[C@@H](NC)CC[C@@]45C[C@@]35CC[C@]12C
not listed: [4] | [5] | [10]
inactive: all other assays above
